Sampled rows, rich in hits. Any-hit rate of the full collection: about 3.1%.
Tau fluor counter = Counterscreen qHTS for Inhibitors of Tau Fibril Formation, Fluorescence Polarization; tau K18 P301L Alexa594 fluorescence, heparin fibrillization; Potency, µM (highest dose often 57.7 µM), inactives show at the highest dose activity change, negative = decrease; 0.93% of 280,000 active; AID 1463, 2008; note: nearly all actives have a fitted effect of over 55% in size
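Human K18 P301L tau (15 uM unlabeled plus 0.24 uM Alexa 594-labeled, final) in 100 mM sodium acetate pH 7 was mixed with compound and 20 uM heparin and incubated 6 hr at 37 C.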
TRb-SRC2 inh = qHTS for Inhibitors of the Interaction of Thyroid Hormone Receptor and Steroid Receptor Coregulator 2; Thyroid hormone receptor beta (Homo sapiens), P10828; TRbeta-SRC2 peptide binding, fluorescence polarization; receptor liganded with 1 µM T3; Potency, µM (top dose mostly 106 µM), inactives show at the highest dose activity change, negative = inhibition, most hits filed as inhibitors; 0.065% of 280,000 active; AID 1469, 2008;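 note: plate controls were bound peptide for no effect and peptide without receptor for full effect; nearly all actives have a fitted effect of over 50% in size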
Target sequence (P10828 whole entry, looked up): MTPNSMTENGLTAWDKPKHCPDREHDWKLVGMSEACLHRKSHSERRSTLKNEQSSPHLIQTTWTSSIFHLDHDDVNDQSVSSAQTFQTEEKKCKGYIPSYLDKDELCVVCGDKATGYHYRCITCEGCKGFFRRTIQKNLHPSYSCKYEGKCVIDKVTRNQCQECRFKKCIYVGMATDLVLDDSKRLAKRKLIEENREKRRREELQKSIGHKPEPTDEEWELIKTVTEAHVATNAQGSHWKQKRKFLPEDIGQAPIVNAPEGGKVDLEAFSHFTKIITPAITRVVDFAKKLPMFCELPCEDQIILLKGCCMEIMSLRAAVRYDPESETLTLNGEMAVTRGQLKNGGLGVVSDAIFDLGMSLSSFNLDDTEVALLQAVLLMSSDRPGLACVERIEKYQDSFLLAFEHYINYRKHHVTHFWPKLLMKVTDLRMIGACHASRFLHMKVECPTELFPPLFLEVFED
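Decrease in fluorescence polarization of 20 nM Texas Red SRC2 coactivator peptide flagged inhibition of its binding to 0.6 uM TRb LBD; 1 uM T3 included, incubation 5 hr, ex 555/em 632 nm.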
Tau ThT inhib = qHTS for Inhibitors of Tau Fibril Formation, Thioflavin T Binding. Microtubule-associated protein tau (Homo sapiens), P10636. recombinant tau K18 P301L (four-repeat tau fragment), heparin-induced fibrillization, ThT fluorescence. Potency, µM (titrated, usually from 57.4 µM), without a hit: at the highest dose activity, negative = inhibition, hits mostly inhibitors. 2.1% of 270,000 active. AID 1460, 2008; note: nearly all actives have a fitted effect of over 55% in size
Target sequence (P10636 561-689 P618L limits assumed): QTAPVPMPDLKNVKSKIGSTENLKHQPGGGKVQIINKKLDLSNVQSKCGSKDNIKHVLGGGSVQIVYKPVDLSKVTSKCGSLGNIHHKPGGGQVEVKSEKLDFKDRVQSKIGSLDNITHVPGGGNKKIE
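K18 P301L tau (15 uM + 0.24 uM Alexa 594-tagged), heparin 20 uM, NaOAc pH 7, 6 h 37 C; ThT 30 uM, 1 h RT, ex 450/em 510 nm.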
Tau FP inhib = qHTS for Inhibitors of Tau Fibril Formation, Fluorescence Polarization; Microtubule-associated protein tau (Homo sapiens), P10636; K18 P301L tau heparin fibrillization, Alexa594 FP, 6 h; Potency, µM (doses to about 57.7 µM), for the others: at the top dose activity, negative = inhibition, most hits filed as inhibitors; 0.39% of 280,000 active; AID 1468, 2008; note: nearly all actives have a fitted effect of over 55% in size
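Quantitative HTS format: compounds meet 15 uM recombinant K18 P301L tau and Alexa 594-tau tracer in 100 mM sodium acetate pH 7; 20 uM heparin triggers fibrillization at 37 C over 6 hr; FP gives the signal.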
TexasRed fluor = Total Fluorescence Counterscreen for Inhibitors of the Interaction of Thyroid Hormone Receptor and Steroid Receptor Coregulator 2; TRb/SRC2 Texas Red total fluorescence interference; Potency, µM (highest dose often 106 µM), for inactives: at the highest dose fluorescence change, negative = quenching; 0.29% of 280,000 active; active = well fitted curve in either direction with a large enough effect; inconclusive = small, poorly fitted or top-dose-only effect
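Human TRb ligand-binding domain at 0.6 uM with 20 nM Texas Red SRC2 peptide in Tris buffer containing 1 uM T3 and 5% DMSO, incubated with compound 5 h at ambient temperature. Total fluorescence (555/632 nm) calculated as parallel + 2 × perpendicular.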
Numbers without * were called inactive; ? = inconclusive; / = not tested or not shown; [ ] = another dose, or the depositor's remark. Unless noted, calls come from the whole dose curve; as a rule, active = well fitted curve in the direction sought with a large enough effect; inconclusive = small, poorly fitted or top-dose-only effect, or another doubt; inactive = no such curve, though single readings can be large; an effect the other way counts as inactive or inconclusive. Unless noted, % is set by controls: 0 for no effect and ±100 for the full control effect; potency is the fitted concentration of half-maximal effect.

SMILES	Tau fluor counter	TRb-SRC2 inh	Tau ThT inhib	Tau FP inhib	TexasRed fluor
COc1ccc(NC(=O)CNc2cccc(C#N)c2)cc1Cl	?	1%	-13%	-7%	-3%
COc1ccc(-n2nc([N+](=O)[O-])c(=NCc3ccco3)n2O)cc1	-29%	-7%	10µM*	1%	2%
O=C(NN=c1c(=O)c2ccccc2c1=O)c1ccccc1	-25%	?	5.6µM*	?	-2%
O=C1c2cccc3c([N+](=O)[O-])c(O)cc(c23)C(=O)N1Nc1ccccc1	-28%	4%	5µM*	4%	-1%
CCC1C/C(=C\c2cccnc2)C(=O)/C(=C/c2cccnc2)C1 (stereo unspecified)	-11%	-11%	10µM*	?	0%
Cc1[nH]c2ccccc2c1N=Nc1ccccc1F	13µM*[quencher]	-1%	13µM*	?	0%
CC1=C/C(=C/N(C)c2ccccc2)C(=O)S1	-23%	-8%	20µM*	?	4%
CN(CC(=O)Nc1cccc(Cl)c1)S(=O)(=O)c1ccc2[nH]c3c(c2c1)CCCC3	14µM*[quencher]	0%	-8%	-10%	3%
Oc1ccc(Nc2nc3ccccc3nc2Nc2ccc(O)cc2)cc1	7.1µM*[quencher]	-5%	16µM*	?	-11%
Cc1c(C(=O)Nc2ccc3c(c2)OCO3)sc2ncn(CC(=O)N3CC(C)CC(C)C3)c(=O)c12 (stereo unspecified)	-17%	9%	-2%	0%	-3%
CCOc1ccc(-c2cc(-c3nc(-c4cc(OC)c(OC)c(OC)c4)no3)[nH]n2)cc1	-25%	-6%	?	-4%	-2%
CC(=O)N1CCN(c2ccc(NC(=S)NC(=O)COc3ccc(C(C)(C)C)cc3)cc2)CC1	-24%	-5%	4µM*	5%	-2%
COc1ccc(NC(=S)Nc2ccc(OCc3ccccc3)cc2)c(OC)c1	14µM*[quencher]	-15%	?	?	2%
C=C(C(=O)c1ccccc1)C(c1ccccc1)C(C)C(=O)c1ccccc1 (stereo unspecified)	-9%	0%	-15%	-2%	2%
COc1ccc(C(=O)/C=C/c2cn(CN3CCN(C)CC3)c3ccccc23)cc1	18µM*[quencher]	1%	13µM*	0%	-5%
COc1ccccc1Nc1c2c(nc3ccc(NC(=O)c4ccc(OC)c(OC)c4)cc13)CCCC2	?	0%	25µM*	-17%	-2%
O=C1CCCC/C1=C\Nc1ccc(O)cc1	?	45µM*	16µM*	?	?
CC(=O)Nc1ccc(S(=O)(=O)/N=C2\C(=O)c3ccccc3C([O-])=C2n2cc[n+](-c3ccccn3)c2)cc1	14µM*[quencher]	-9%	13µM*	?	-6%
CC(C)(C)OC(=O)N1CCC(c2c(C(=O)NCc3ccc4c(c3)OCO4)cnn2-c2ccccc2Cl)CC1	-19%	-6%	-13%	6%	-1%
Cc1ccc2c(c1)c1c(c(=O)n(-c3ccccc3C)c(=O)n1CC(=O)NCC1CCCO1)n2C (stereo unspecified)	4%	-8%	8%	-2%	-1%
Cc1cc(C)n(-c2cc(C(C)(C)C)nc3c(-c4ccccc4)cnn23)n1	-11%	-2%	-8%	5%	4%
Cc1ccc(Nc2ccc(N3CCN(C(=O)c4ccc([N+](=O)[O-])cc4Cl)CC3)nn2)cc1	?	-3%	?	5%	-4%
C=CC[n+]1c(/C=C2\C=Cc3cc(C)ccc3N2CC)ccc2ccccc21	14µM*[fluorescent]	5%	3.5µM*	-2%	-1%
O=C1/C(=C/c2ccc(F)cc2)CCC1C1CCCC1 (stereo unspecified)	-5%	-11%	-10%	-2%	-6%
C=CCSc1nc2ccccc2n1C(=O)/C=C/c1ccc(OC)c(OC)c1	-20%	-14%[53 µM]	14µM*	?	4%[53 µM]
SMILES	Tau fluor counter	TRb-SRC2 inh	Tau ThT inhib	Tau FP inhib	TexasRed fluor
CN(C)CCNC=C(C(=O)Nc1ccc(Cl)cc1Cl)C(=O)Nc1ccc(Cl)cc1Cl	?	1%	3%	10µM*	-9%
O=C(CCc1cn(Cc2ccc(F)cc2)c2ccccc12)NCCc1ccc(Cl)cc1	-20%	-6%	-5%	-4%	0%
COc1ccc(OC)c(N2C(=O)C(Cl)=C(N3CCCCC3)C2=O)c1	?	2%	13µM*	16µM*	-5%
CCOC(=O)c1c(NC(=O)c2ccco2)n(C2CCCCC2)c2nc3ccccc3nc12	-29%	?	18µM*	?	1%
c1ccc(-c2nn[nH]n2)c(Nc2cccc3c2CCCC3)c1	/	-6%	/	/	-7%
Cc1cc(C)cc(Nc2cc(C(=O)NCCCN(C)C3CCCCC3)c3ccccc3n2)c1	3.2µM*[quencher]	-3%	?	4%	-1%
Cc1nc(SCC(=O)c2cccc([N+](=O)[O-])c2)n[nH]1	-28%	3%	40µM*	?	2%
COc1cc(OC)c(NC(=O)Nc2cc(C)on2)cc1Cl	/	7%	/	/	-5%
COc1ccc(-c2ccc(-c3cc(=O)oc4cc(OC)c(OC)c(OC)c34)cc2)cc1OC	-20%	6%	-14%	10%	7%
Cc1ccc(-c2onc(C)c2C)cc1S(=O)(=O)N1CCCCC1	-19%	2%	-8%	6%	-2%
CCOC(=O)Nc1c(Cl)n(C)c(=O)n(C)c1=O	4%	-2%	-4%	2%	-2%
O=C(N/N=C/c1ccccc1Cl)c1nc2ccc([N+](=O)[O-])cc2c(=O)[nH]1	?	8%	10µM*	1%	-3%
C(=N\NC1=Nc2cccc3cccc1c23)/c1ccccc1	-23%	4%	2µM*	8%	23%
N#Cc1nc(-c2ccc(COc3ccc(Cl)cc3)o2)oc1N1CCC(C(N)=O)CC1	-28%	8%	-15%	12%	-14%
CC(Nc1cccnc1)=C(C#N)C#N	2%	4%	2%	-3%	-1%
CCc1cccc(NC(=O)CN2C(=O)COc3ccc(S(=O)(=O)N4CCC(C)CC4)cc32)c1	-26%	5%	6%	-5%	0%
CCn1c(=O)c2c3c(sc2n2c(=S)[nH]nc12)CCC3	-8%	-15%	-10%	6%	-1%
Cc1cc2c(cc1C)NC(CC(=O)Nc1cccc(Cl)c1)C(=O)N2 (stereo unspecified)	25µM*[quencher]	-1%	?	10%	?
